The source of these data is PubChem BioAssay (Tox21).

Results filed as inconclusive are left out. Values without a mark were called inactive. The source made the active and inactive calls. The call rests on the fitted dose curve; in most records, active means well fitted cell-killing curve with a large enough effect in the repeat runs; inconclusive means weak or mixed curves, or effect the other way; inactive means flat fitted curve, though single readings scatter.
On the % scale 0 is the no-effect control and ±100 the full control effect; potency means the concentration at half of the fitted maximal effect.

A short description of the assay: qHTS assay to identify small molecule agonists of the sonic hedgehog signaling (Shh) pathway - cell viability counter screen (AID 1259366). Further: nearly all actives have a fitted effect of over 50% in size. The following applies: NIH/3T3 Gli1-Luc viability, CellTiter-Fluor, 24 h; series mostly up to 92.4 µM; viability change, negative = cytotoxic: at the top concentration. A digest of the protocol:
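Compounds in DMSO were pin-transferred onto 3T3 Gli1-Luc cells that had settled 4hr; plates then stood 24hr at 37C and 5% CO2. One hour before the end, CellTiter-Fluor was added and fluorescence recorded.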
As for `COC(=O)CC(C(C)=O)C(=O)OC` (stereo unspecified), the “viability change, negative = cytotoxic” value was 0.303%.
For the compound `CC(C)(O)CCc1ccccc1`, the “viability change, negative = cytotoxic” value was -0.507%.
Regarding `C=C(C)c1ccccc1`, the “viability change, negative = cytotoxic” value is 4.11%.
In the case of `Cc1cccc2sc(N)nc12`, the “viability change, negative = cytotoxic” value was 8.21%.
In the case of `CC(=O)Oc1cccc(O)c1`, the “viability change, negative = cytotoxic” value was -2.5% [at 42.5 µM].
On to `CCCOC(=O)c1c(Cl)c(Cl)c(Cl)c(Cl)c1C(=O)OCCC`, for which the “viability change, negative = cytotoxic” value is 3.01%.
In the case of `CCc1ccc(C)cc1`, the “viability change, negative = cytotoxic” value was 6.14%.
As to `COC(OC)OC`, the “viability change, negative = cytotoxic” value is 3.98%.
As for `CCCCCCCCCCCCCOS(=O)(=O)O`, the “viability change, negative = cytotoxic” value was 2.04%.
`Nc1ccc(F)cc1`: the “viability change, negative = cytotoxic” value is 2.45%.
Still for that read-out and setting: the result for `CC(=O)OCCC(C)CC(C)(C)C` (stereo unspecified) reads 0.288%.
As to `CCCCCc1ccco1`, the “viability change, negative = cytotoxic” value was 1.59% [at 42.5 µM].
In the case of `CC(=O)C(C)=O`, the “viability change, negative = cytotoxic” value is 9.85%.
In the case of `CC(C)N(C)C`, the “viability change, negative = cytotoxic” value was -2.75%.
Regarding `CCC(=O)OCc1ccc(OC)cc1`, the “viability change, negative = cytotoxic” value was 1.44%.
Same read-out and setting: to `O=C(NC(Cc1cc(=O)[nH]c2ccccc12)C(=O)O)c1ccc(Cl)cc1` (stereo unspecified) belongs 2.47% [at 42.5 µM].
The same measure, in the same setting: the result for `CN1C(CSCC(F)(F)F)Nc2cc(Cl)c(S(N)(=O)=O)cc2S1(=O)=O` (stereo unspecified) reads 9.84% [at 42.5 µM].
On to `CCCCOC(=O)CCCCC(=O)OCCCC`, for which the “viability change, negative = cytotoxic” value is -0.225%.
`Cc1ccc(N(CCO)CCO)cc1`: the “viability change, negative = cytotoxic” value is 4.87%.
With `Cc1c(C2(c3cc(Br)c(O)c(Br)c3C)OS(=O)(=O)c3ccccc32)cc(Br)c(O)c1Br`, the Potency was 9.4 µM (active).
Regarding `C=Cc1ccc(OC(C)=O)cc1`, the “viability change, negative = cytotoxic” value is -19.4%.
Still for that read-out and setting: the result for `CNCc1ccc(NC(=O)c2c[nH]c3c2C(=O)CCC3)cc1` reads -6.97%; that for `CC(C)COC(=O)c1ccc(O)cc1`, -13.9%; that for `C[C@@H]1C[C@H]2[C@@H]3CCC4=CC(=O)C=C[C@]4(C)[C@@]3(F)[C@@H](O)C[C@]2(C)[C@@]1(O)C(=O)COP(=O)(O)O`, 8.18%.
Same read-out and setting: the result for `Cc1ccc2c(c1[N+](=O)[O-])C(=O)c1ccccc1C2=O` reads 2.84% [at 42.5 µM].
Consider `CCN(Cc1cccc(S(=O)(=O)O)c1)c1ccc(C(=C2C=CC(=[N+](CC)Cc3cccc(S(=O)(=O)O)c3)C=C2)c2ccc(O)cc2S(=O)(=O)[O-])cc1`, for which the Potency is 16.6 µM (active).
